This is a sample that favours compounds with a hit; in the whole collection about 8.3% have one here.
FMDV antiviral: antivirals against foot and mouth disease virus; Potency, µM (doses to about 57.9 µM), without a hit: at the highest dose activity change, negative = inhibition, actives largely listed as inhibitors; FMDV antiviral cell-based qHTS; 410,000 tested, 1.2% active; calls by dose curve; tested in HEK293T cells; note: read-out not given here; potency is the fitted concentration of half-maximal effect; nearly all actives have a fitted effect of over 45% in size
Giardia FBPA inh: Giardia lamblia aldolase inhibition. A8B2U2. purified Giardia FBPA. Potency, µM (top dose mostly 59.6 µM), for the others: at the top dose activity, negative = inhibition, actives largely listed as inhibitors. 290,000 tested, 0.71% active. AID 2451; note: potency is the fitted concentration of half-maximal effect; nearly all actives have a fitted effect of over 55% in size
Target sequence (A8B2U2 whole entry, looked up): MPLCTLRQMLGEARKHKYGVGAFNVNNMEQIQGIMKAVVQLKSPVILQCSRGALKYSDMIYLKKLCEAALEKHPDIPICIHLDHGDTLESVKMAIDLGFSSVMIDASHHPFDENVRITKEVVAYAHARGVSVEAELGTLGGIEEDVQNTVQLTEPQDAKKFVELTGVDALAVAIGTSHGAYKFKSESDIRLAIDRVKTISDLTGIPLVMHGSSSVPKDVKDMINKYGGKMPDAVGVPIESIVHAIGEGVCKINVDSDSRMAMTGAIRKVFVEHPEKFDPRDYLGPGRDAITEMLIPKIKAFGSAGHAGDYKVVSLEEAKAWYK
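Giardia FBPA (40 nM reagent) was preincubated 10 min at RT with compound (up to 57.5 uM final), then substrate plus GAPDH/TPI/NAD/arsenate coupling system with diaphorase/resazurin was added; resorufin fluorescence (525/598 nm) was read after 20 min.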
HCV inhibitor: HCV inhibition. Potency, µM (doses to about 41.8 µM), for inactives: at the top dose activity change, negative = inhibition, most hits filed as inhibitors. Huh7.5.1 HCVcc-Cre infection, luciferase reporter, 44 h. AID 651820. 340,000 tested, 3.4% active; note: potency is the fitted concentration of half-maximal effect
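A cell-based infection assay in which seeded cells (1,000 per well) receive test compound after 4 h, are inoculated with HCVcc-Cre at approximately 0.5 moi, and are incubated 44 h before luminescence detection.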
Lassa entry inh: blocks Lassa virus binding to or entry into cells | Potency, µM (titrated, usually from 37.9 µM), inactives show top-dose activity change, negative = inhibition, most hits filed as inhibitors | AID 540256 | Lassa virus pseudotype entry inhibition, cell reporter | 300,000 tested, 1.2% active; calls by dose curve; tested in HEK293 cells; note: potency is the fitted concentration of half-maximal effect; nearly all actives have a fitted effect of over 50% in size
Marburg entry inh: inhibitors of Marburg virus binding or cell entry; Marburg virus pseudotyped entry inhibition, cell reporter; Potency, µM (series often up to 37.8 µM), inactives show top-dose activity change, negative = inhibition, most hits filed as inhibitors; 300,000 tested, 1.8% active; calls by dose curve; tested in HEK293 cells; note: potency is the fitted concentration of half-maximal effect
HCMV antiviral: blocks human cytomegalovirus replication. HFF cells, HCMV-luciferase reporter, 72 h; active compounds read low. activity change, negative = inhibition, % at 57.5 µM. 410,000 tested, 4.5% active. AID 1259415; in the data active = activity change below about -60%; inconclusive = no clear call, values can overlap the other calls; inactive = above about -39%
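Screen run at 2 compound doses on HFFs infected with reporter HCMV, MOI 1 PFU/cell. Luciferase activity from cell lysates at 72 h post infection gave inhibition relative to buffer-only and Salinomycin wells.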
* hit, by the source's call; u = inconclusive; x = no result shown; [ ] = another dose, or the depositor's remark. Unless noted, calls come from the whole dose curve; as a rule, active = well fitted curve in the direction sought with a large enough effect; inconclusive = small, poorly fitted or top-dose-only effect, or another doubt; inactive = no such curve, though single readings can be large; an effect the other way counts as inactive or inconclusive. % is set by controls: 0 for no effect and ±100 for the full control effect.

SMILES	FMDV antiviral	Giardia FBPA inh	HCV inhibitor	Lassa entry inh	Marburg entry inh	HCMV antiviral
C#Cc1cccc(C(=O)NCc2nc(-c3ccccc3NC(C)=O)oc2C)c1	2%	x	x	x	x	x
CN1OC(C)(CC(=O)NCc2ccccc2)N=C1c1ccccc1F (stereo unspecified)	x	x	x	x	x	-12
Cc1cc(C)cc(-n2c(SCC(=O)N3CCCCCC3)nc3c([nH]c4ccccc43)c2=O)c1	-24%	x	x	-10%[46.1 µM]	x	-5
CC(=O)c1cccc(NC2c3ccccc3C(=O)N2Cc2ccco2)c1 (stereo unspecified)	u	4%	u	x	x	188
O=C(CNC(=O)c1cccs1)c1ccc(Cl)cc1	2%	-13%	-1%	-16%	u	35
Cc1cccc2sc(N(CCN(C)C)C(=O)/C=C/c3cccs3)nc12	u	-11%	u	u	u	-77*
COCCn1c(=O)c(-c2ccc(F)cc2)nc2cnc(N3CCOCC3)nc21	-16%	6%	x	x	x	x
COc1cc(OC)cc(-c2c(-c3cccs3)c3cc(-c4ccc5cc[nH]c5c4)ccc3n2C)c1	5%	x	4.5µM*	x	x	-29
COc1ccc(-c2ccoc2)cc1C1C2C=CCC(C)C2C(=O)N1Cc1ccccc1 (stereo unspecified)	x	-2%	x	x	x	x
COc1ccc(Cn2c(=O)oc3ccc(C)cc32)cc1OC	u	3%	14µM*	u	u	-95*
Cc1nc(NC2CCCCC2)c2nc(-c3ccccc3)n(CC3CCN(C)CC3)c2n1	x	1%	x	x	x	x
CN(CCC#N)C(=O)CSc1ncnc2sc(-c3ccccc3)cc12	-10%	0%	u	3%	-24%	-5
COc1ccc(N2CCN(CC(O)COCc3ccccc3)CC2)cc1 (stereo unspecified)	-10%	-12%	-14%	4%[46.1 µM]	11%[46.1 µM]	-26
COCCn1c(=O)c(-c2cccs2)nc2cnc(N(C)C)nc21	-16%	4%	x	x	x	x
CN(C(=O)c1ccc(NC(=O)Cc2ccccc2)cc1)c1ccccc1	31%	x	x	-14%	26%	67
Cc1cc(C)c2c(-n3cccc3)c(C(=O)NCCCN3CCCCC3)sc2n1	-13%	x	x	7%[46.1 µM]	u	18
CCOc1cccc2sc(NC(=O)CCS(=O)(=O)c3ccccc3)nc12	-9%	-6%	22µM*	u	10µM*	x
COc1ccc(C(=O)NCCn2cc(SCC(=O)NCCc3ccc(OC)c(OC)c3)c3ccccc32)cc1	-24%	x	x	-30%[46.1 µM]	-8%[46.1 µM]	-17
COc1ccc(OC)c(CNC(=O)Cc2ccc(NC(=O)N3CCSc4ncccc43)cc2)c1	u	x	x	2%[46.1 µM]	x	0
Oc1cccc(C=NCc2ccccc2)c1O	-16%	7.1µM*	1%	4%	-10%	23
Cc1ccc(C2CC(=O)n3nc(-c4ccc(F)cc4)nc3S2)cc1 (stereo unspecified)	-15%	x	x	2%[46.1 µM]	-4%[46.1 µM]	9
COc1ccc2[nH]c3c(NCCN(C(C)C)C(C)C)ncnc3c2c1	-17%	-1%	u	-9%	11µM*	12
CCCC[n+]1ccn(C2=C([O-])c3ccccc3C(=O)/C2=N\S(=O)(=O)c2ccc(Br)cc2)c1	-23%	u	10µM*	u	u	-13
COc1ccc(NC(=O)c2c(C)noc2-c2snnc2C)cc1	12%	0%	-22%	u	10µM*	-32
CCOC(=O)C1OC1C(=O)NC(CC(C)C)C(=O)NCCC(C)C (stereo unspecified)	-17%[97.4 µM]	x	x	x	x	x
SMILES	FMDV antiviral	Giardia FBPA inh	HCV inhibitor	Lassa entry inh	Marburg entry inh	HCMV antiviral
C[N+]12CCC(CC1)[C@H](OC(=O)C(O)(c1ccccc1)c1ccccc1)C2	x	x	x	x	14%	x
Cc1ccc(-c2cc(N)n(Cc3ccc(Cl)cc3)n2)cc1	-15%	-1%	10µM*	-15%	u	-22
COc1ccc(CNC(=O)CCc2c(C)nc3nc(CNC(=O)OC(C)(C)C)nn3c2C)cc1	2%	x	x	12%[46.1 µM]	2%[46.1 µM]	-15
COc1ccc(-c2cc3ccccc3oc2=O)cc1NC(=O)c1ccc([N+](=O)[O-])o1	-6%	-1%	u	-22%	-29%	-66*
O=C(Nc1ccncc1)Nc1cccc(Cl)c1Cl	u	6%	6.3µM*	x	x	-61*
COc1ccc(/C=C/C(=O)OCCC(C)C)cc1	x	-1%	x	x	x	x
C/C(CCC(=O)OC[C@@H]1O[C@H](C#Cc2ccccc2)C=C[C@@H]1Oc1ccc(C)cc1)=N/OC[C@@H](O)[C@H]1O[C@H]2OC(C)(C)O[C@H]2[C@@H]1O	x	-5%[12.9 µM]	x	x	-2%[14.2 µM]	x
O=C(NC1CCCCC1)c1nnc2n1CCN(Cc1cccc(C(F)(F)F)c1)C2	x	x	x	x	x	21
Nc1ccc2ccc(N)cc2c1	x	x	x	x	x	-65*
COc1ccc(/C=C2/CSC/C(=C/c3ccc(OC)c(OC)c3)C2=O)cc1OC	3.5µM*	x	u	3.2µM*	3.5µM*	-101*
COc1ccc(-n2c(CN3CCN(c4ccc(F)cc4)CC3)nc3ccc([N+](=O)[O-])cc3c2=O)c(OC)c1	-8%	-16%	-30%	u	-21%[46.1 µM]	-92*
Cc1nc2ccc(NC(=O)c3ccc(Cl)c(NC(=O)c4cccs4)c3)cc2s1	-15%	-3%	10µM*	-29%	u	-3
CC(C)Cn1c(SCC#N)nc2ccccc2c1=O	0%	3%	-13%	1%	-20%	-101*
CC(C)(C)S(=O)(=O)N1C[C@@H]2CC(=O)C=C2[C@H]1CCO	x	x	x	x	x	5
CCOC(=O)N1CCN(C(=O)CCN2C(=O)COc3ccccc32)CC1	11%	9%	-22%	8%	13%	-62*
O=C(NCCc1ccccc1)c1cc(-c2ccccc2)nc2n[nH]c(-c3ccccc3)c12	31%	x	x	-21%[46.1 µM]	15%[46.1 µM]	-3
CC(=O)c1c(C)oc2c1C(=O)c1ccccc1C2=O	u	u	8.9µM*	-11%	-2%	-72*
C=CC[C@@H](Cc1ccc(F)cc1)C(=O)OC[C@@H]1CCCN1C(=O)[C@H](CC=C)CC(=O)N(CCO)Cc1ccccc1	-19%	x	1.4µM*	x	x	-36
COc1ccc(F)cc1C(=O)C1CCCN(Cc2c[nH]c3ccccc23)C1 (stereo unspecified)	-25%	-1%	-23%	x	x	u
Cc1cc(SCc2sc(-c3ccc(C(F)(F)F)c(F)c3)nc2C)ccc1OCC(=O)O	-10%	7%	x	x	x	x
Cc1ccc(CNC(=O)c2ccc(NC3=NC4CS(=O)(=O)CC4S3)cc2)cc1 (stereo unspecified)	-6%	8%	11%	x	x	-68*
CCc1c(C)sc2c1CCN(Cc1ccccc1)C2c1ccccc1 (stereo unspecified)	-24%	x	x	u	x	-102*
COc1ccc2c(c1)[C@@H](NC(=O)OCc1ccccc1)[C@H](C)[C@@H](c1ccccc1)N2C(=O)NC(C)C	x	x	x	x	x	-10
